# Structures can show the parent of a compound that is named as a salt.
# Assays:
# [1] = tested on: RIVA; experiment: growth inhibition by drug plus 177Lu-lilotomab satetraxetan (1 - RLU/untreated control) (fraction); higher = stronger inhibition; settings: 177Lu-lilotomab satetraxetan 0.5 ug/ml
# Procedure, shortened: (§1)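 A radiolabelled anti-CD37 antibody conjugate (~600 MBq/mg) was applied for 18 h at 0.5 µg/ml to RIVA and 1 µg/ml to U-2932 cells, with untreated cells run alongside. All cells were washed and seeded at 3,000 cells/well onto library-printed plates at 10/100 nM (RIVA) or 10/1,000 nM (U-2932). Growth inhibition was based on RealTime-Glo luminescence compared with untreated no-drug wells. Daily reads began on day 3 after 1 h at 37°C, with each value being 1 − RLU/mean of the 48 such wells on that plate.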
# [2] = tested on: U-2932; experiment: growth inhibition by drug alone (1 - RLU/untreated control) (fraction); higher = stronger inhibition; settings: 177Lu-lilotomab satetraxetan 0 ug/ml
# Procedure, shortened: as §1
# [3] = tested on: RIVA; experiment: as above; settings: 177Lu-lilotomab satetraxetan 0 ug/ml
# Procedure, shortened: as §1
# [4] = tested on: U-2932; experiment: growth inhibition by drug plus 177Lu-lilotomab satetraxetan (1 - RLU/untreated control) (fraction); higher = stronger inhibition; settings: 177Lu-lilotomab satetraxetan 1 ug/ml
# Procedure, shortened: as §1
SMILES,"growth inhibition by drug plus 177Lu-lilotomab satetraxetan ([1]; 100 nM, time (day): 5)","growth inhibition by drug plus 177Lu-lilotomab satetraxetan ([1]; 100 nM, time (day): 6)","growth inhibition by drug alone ([2]; 10 nM, time (day): 3)","growth inhibition by drug alone ([2]; 10 nM, time (day): 4)","growth inhibition by drug alone ([2]; 10 nM, time (day): 5)","growth inhibition by drug alone ([2]; 10 nM, time (day): 6)","growth inhibition by drug alone ([2]; 1000 nM, time (day): 3)","growth inhibition by drug alone ([2]; 1000 nM, time (day): 4)","growth inhibition by drug alone ([2]; 1000 nM, time (day): 5)","growth inhibition by drug alone ([2]; 1000 nM, time (day): 6)","growth inhibition by drug alone ([3]; 10 nM, time (day): 3)","growth inhibition by drug alone ([3]; 10 nM, time (day): 4)","growth inhibition by drug alone ([3]; 10 nM, time (day): 5)","growth inhibition by drug alone ([3]; 10 nM, time (day): 6)","growth inhibition by drug alone ([3]; 100 nM, time (day): 3)","growth inhibition by drug alone ([3]; 100 nM, time (day): 4)","growth inhibition by drug alone ([3]; 100 nM, time (day): 5)","growth inhibition by drug alone ([3]; 100 nM, time (day): 6)","growth inhibition by drug plus 177Lu-lilotomab satetraxetan ([4]; 10 nM, time (day): 3)","growth inhibition by drug plus 177Lu-lilotomab satetraxetan ([4]; 10 nM, time (day): 4)","growth inhibition by drug plus 177Lu-lilotomab satetraxetan ([4]; 10 nM, time (day): 5)","growth inhibition by drug plus 177Lu-lilotomab satetraxetan ([4]; 10 nM, time (day): 6)","growth inhibition by drug plus 177Lu-lilotomab satetraxetan ([4]; 1000 nM, time (day): 3)","growth inhibition by drug plus 177Lu-lilotomab satetraxetan ([4]; 1000 nM, time (day): 4)","growth inhibition by drug plus 177Lu-lilotomab satetraxetan ([4]; 1000 nM, time (day): 5)","growth inhibition by drug plus 177Lu-lilotomab satetraxetan ([4]; 1000 nM, time (day): 6)","growth inhibition by drug plus 177Lu-lilotomab satetraxetan ([1]; 10 nM, time (day): 3)","growth inhibition by drug plus 177Lu-lilotomab satetraxetan ([1]; 10 nM, time (day): 4)","growth inhibition by drug plus 177Lu-lilotomab satetraxetan ([1]; 10 nM, time (day): 5)","growth inhibition by drug plus 177Lu-lilotomab satetraxetan ([1]; 10 nM, time (day): 6)","growth inhibition by drug plus 177Lu-lilotomab satetraxetan ([1]; 100 nM, time (day): 3)","growth inhibition by drug plus 177Lu-lilotomab satetraxetan ([1]; 100 nM, time (day): 4)"
CNC(=O)c1cc(Oc2ccc(NC(=O)Nc3cc(C(C)(C)C)nn3-c3ccc4ncccc4c3)c(F)c2)ccn1 [DCC-2036 (Rebastinib)],0.626,0.633,,,,,,,,,,,,,,,,,,,,,,,,,,,,,,
CC(c1cc2ccccc2s1)N(O)C(N)=O (configuration not stated) [Zileuton],0.496,0.482,0.0373,0.016,-0.0853,-0.151,-0.0669,-0.0105,-0.0851,-0.12,-0.0289,-0.0441,-0.104,-0.421,-0.161,-0.195,-0.186,-0.323,-0.00999,0.00112,0.025,0.0355,-0.0574,0.0263,-0.0233,0.0666,0.389,0.507,0.537,0.547,0.4,0.496
C#Cc1cccc(Nc2ncnc3cc(OC)c(OCCCCCCC(=O)NO)cc23)c1,0.926,0.923,,,,,,,,,-0.19,-0.225,-0.209,-0.242,0.881,0.779,0.749,0.672,-0.132,-0.086,-0.0994,-0.0508,0.971,0.977,0.981,0.984,0.365,0.467,0.495,0.496,0.935,0.924
CC(C)c1ccc(Cn2ccc3c4c(N)nc(NC5CC5)nc4ccc32)cc1,0.786,0.799,,,,,,,,,0.0749,0.155,0.0828,-0.0413,0.639,0.486,0.491,0.444,0.151,0.196,0.261,0.274,0.982,0.983,0.986,0.989,0.658,0.702,0.716,0.712,0.787,0.778
Nc1ccccc1NC(=O)c1ccc(CNc2nccc(-c3cccnc3)n2)cc1 [Mocetinostat (MGCD0103)],,,0.00982,0.0102,0.0298,0.152,0.868,0.878,0.889,0.91,-0.0534,-0.0971,-0.0989,-0.142,0.358,0.254,0.208,0.152,-0.0242,-0.00346,0.0145,0.11,0.876,0.893,0.907,0.934,,,,,,
O=C(O)CC[C@H]1CC[C@@](c2cc(F)ccc2F)(S(=O)(=O)c2ccc(Cl)cc2)CC1,,,0.105,0.0715,-0.0926,-0.0883,0.0344,0.041,-0.0603,-0.0323,0.072,0.0162,-0.0366,-0.42,-0.186,-0.2,-0.179,-0.202,0.00844,0.0724,0.123,0.147,0.000893,0.0697,0.0856,0.142,,,,,,
CCNC(=O)c1noc(-c2cc(C(C)C)c(O)cc2O)c1-c1ccc(CN2CCOCC2)cc1,,,0.0556,0.0532,-0.00948,0.11,0.942,0.972,0.981,0.982,0.0724,-0.0275,-0.068,-0.156,0.971,0.977,0.978,0.975,0.117,0.0968,0.0861,0.245,0.936,0.973,0.981,0.984,,,,,,
O=C1[C@H](CC[C@H](O)c2ccc(F)cc2)[C@@H](c2ccc(O)cc2)N1c1ccc(F)cc1 [Ezetimibe (Zetia)],0.489,0.494,,,,,,,,,0.0453,0.0693,-0.0268,-0.174,-0.17,-0.068,-0.0985,-0.21,0.101,0.145,0.218,0.274,0.142,0.17,0.216,0.332,0.537,0.594,0.604,0.623,0.406,0.479
Cc1cnc(Nc2ccc(OCCN3CCCC3)cc2)nc1Nc1cccc(S(=O)(=O)NC(C)(C)C)c1,,,,,,,,,,,-0.231,-0.238,-0.322,-0.459,-0.338,-0.438,-0.41,-0.775,-0.0587,-0.0475,-0.0161,0.0198,0.127,0.122,0.0513,0.0765,,,,,,
Clc1ccc(Nc2nnc(Cc3ccncc3)c3ccccc23)cc1 [Vatalanib dihydrochloride (PTK787)],0.439,0.426,,,,,,,,,-0.0393,-0.0522,-0.084,-0.232,-0.0903,-0.0658,-0.0924,-0.165,-0.0142,0.0115,0.0124,0.0638,-0.0725,0.0231,-0.00359,-0.0503,0.334,0.509,0.527,0.534,0.328,0.442
CCc1ccc(CCOc2ccc(CC3SC(=O)NC3=O)cc2)nc1 (configuration not stated) [Pioglitazone (Actos)],0.498,0.506,,,,,,,,,-0.15,-0.212,-0.202,-0.191,-0.391,-0.381,-0.369,-0.359,-0.113,-0.0372,0.0193,0.114,-0.102,-0.0405,0.0194,0.192,0.53,0.578,0.604,0.598,0.416,0.476
